ALOX15 inhib = inhibitors of human 15-lipoxygenase (ALOX15); P16050; purified 15hLO-1, xylenol orange hydroperoxide absorbance; Potency, µM (top dose mostly 57.1 µM), for the others: top-dose activity change, negative = inhibition, usual class: inhibitors; 1.4% of 74,000 active; AID 887; further: nearly all actives have a fitted effect of over 55% in size
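Purified human 15hLO-1 (40 nM final) in 25 mM Hepes pH 7.5, 0.01% Triton X-100 was preincubated with compound 15 min at room temperature, then reacted 6 min with 50 uM arachidonic acid; hydroperoxide detected by Fe-XO, 573/405 nm absorbance ratio.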
Hsp90 Hop PPI = changes Hsp90-Hop TPR2A binding signal, up or down; Potency, µM (highest dose often 57 µM), without a hit: at the highest dose activity change, negative = inhibition; 0.44% of 71,000 active; AlphaScreen TPR2A-His6 binding biotin-Hsp90 C-terminal peptide; AID 595; active means well fitted curve in either direction with a large enough effect; inconclusive means small, poorly fitted or top-dose-only effect, or another doubt
Tau filament bind = binds recombinant human tau filaments; P10636; recombinant tau filaments, thioflavin S fluorescence, 15 h; filaments grown with octadecylsulfate alongside compound; Potency, µM (highest dose often 57.1 µM), without a hit: at the top dose activity change, negative = inhibition; 2% of 71,000 active;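 further: actives lower thioflavin S fluorescence by blocking filaments or displacing dye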
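Assay mix: 1 uM His-tagged tau, 30 uM sodium octadecylsulfate, thioflavine S dye in HEPES/NaCl/DTT buffer. Compound is added prior to the inducer. Fluorescence after 15 h at 37 C.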
ERK AVP inh = blocks ERK signaling stimulated by vasopressin; HEK293-V1b, vasopressin-stimulated pERK AlphaScreen; Potency, µM (doses to about 57.5 µM), for inactives: top-dose activity, negative = inhibition, most hits filed as inhibitors; 0.99% of 72,000 active; further: nearly all actives have a fitted effect of over 55% in size
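Overnight-seeded V1b-HEK293 cells in 1% FBS got compound, then vasopressin (25 nM final, 5 min, 37C), then lysis buffer. AlphaScreen detection of phospho-ERK; activity normalized to basal and full-stimulation controls.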
Bst PK mod = pyruvate kinase (B. stearothermophilus) modulation. purified pyruvate kinase, luminescence ATP production; ribose 5-phosphate activator present at AC10. 1.2% of 51,000 active. AID 361. Potency, µM; in the data active means potency below about 11 µM; inconclusive means mostly about 12 µM to 25 µM;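 the screen sought inhibitors and activators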;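 further: scaled between full activation by ribose 5 phosphate and full inhibition by luteolin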
Luciferase inh = inhibitors of firefly luciferase; P08659; purified firefly luciferase, luminescence, 8 min; Potency, µM (highest dose often 57.1 µM), inactives show at the top dose activity change, negative = inhibition, usual class: inhibitors; 2.2% of 72,000 active; further: nearly all actives have a fitted effect of over 40% in size
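Compounds were tested as concentration series (qHTS) against purified P. pyralis luciferase with luciferin and 10 uM ATP in 50 mM imidazole pH 7.2, 50 mM KCl, 7 mM MgCl2, 0.01% Tween 20, 0.05% BSA. Luminescence was read after 8 min at ambient temperature.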
Active calls of the source: *; i = inactive; ? = inconclusive; . = no result given; [ ] = another dose, or the depositor's remark. Sampled rows, rich in hits. Any-hit rate of the full collection: about 6.1%. Unless noted, the call rests on the fitted dose curve; in most records, active means well fitted curve in the direction sought with a large enough effect; inconclusive means small, poorly fitted or top-dose-only effect, or another doubt; inactive means no such curve, though single readings can be large; an effect the other way counts as inactive or inconclusive. Unless noted, on the % scale 0 is the no-effect control and ±100 the full control effect; potency means the concentration at half of the fitted maximal effect.

SMILES | ALOX15 inhib | Hsp90 Hop PPI | Tau filament bind | ERK AVP inh | Bst PK mod | Luciferase inh
CC(=O)Nc1sc2c(c1C#N)CCCCC2 | -10% | 3% | 4% | 15% | >57 | -2%
COc1cccc(Nc2ncc3nc(C)c(=O)n(C4CC4)c3n2)c1 | 13% | -4% | -1% | 0% | . | -3%[11.4 µM]
c1ccc(OCc2nc3ccccc3s2)cc1 | 2% | 11% | 5% | 47% | i | 13µM*
COC(=O)[C@@]1(Cc2ccc(OC)cc2)[C@H]2c3cc(C(=O)N(C)C)n(CCc4ccc(O)c(OC)c4)c3C[C@H]2CN1C(=O)c1ccccc1 | . | -3% | -6% | 5% | . | .
COc1ccc(C(=O)c2oc3ccccc3c2N)cc1 | -22% | 16% | 13µM* | -9% | ? | -22%
O=C(CSc1n[nH]c(-c2ccccc2)n1)c1ccc(O)c(O)c1 | 5µM* | -7% | -4% | -6% | >57 | -2%
O=c1cnc2cnc(Oc3cccc(Cl)c3)nc2n1CCc1ccccc1 | -11% | -11% | 25µM* | -22% | . | -7%[11.4 µM]
COCCN1CCn2c(nc3cc(NC(=O)NC4CCCCC4)ccc32)C1 | -23% | ? | 25µM* | -2% | >57 | -18%
O=C1c2ccccc2C(=O)c2c(Nc3ccc4c5c(cccc35)C(=O)c3ccccc3-4)cccc21 | 0%[11.4 µM] | -6%[11 µM] | -11%[11.4 µM] | 1%[11.5 µM] | . | 2%[11.4 µM]
O=Nc1c(-c2c(O)[nH]c3cc(Br)ccc23)[nH]c2ccccc12 | -25% | . | . | 10µM* | . | .
COc1ccc(S(=O)(=O)N2CCSC2c2ccc(OC)c(OC)c2)cc1 (stereo not given) | -10% | 1% | -14% | -6% | >57 | ?
CCOC(=O)CSc1nc(-c2ccncc2)ccc1C#N | . | . | . | . | i | 7.9µM*
Clc1cccc(-c2nc(-c3ccccn3)no2)c1 | 0% | 3% | 30% | 13% | 3.3* | 2.5µM*
CC(=O)Nc1ccc(C(=O)CSc2nnc3scc(-c4ccccc4)n23)cc1 | 10% | -1% | -12% | -1% | >57 | -2%
COc1cccc(C=Nc2cc(C)on2)c1O | 16% | -1% | -14% | 5% | . | 2%
Cc1cc(C)c2c(=O)n(CC(=O)NCCCN3CCOCC3)sc2n1 | ? | 0% | -24% | -8% | . | 13µM*
COCn1c(-c2ccc(OC)c(OC)c2)nc2ccccc21 | -2%[11.4 µM] | -5%[11 µM] | -3%[11.4 µM] | ? | . | 16µM*
CN1CCN(c2ncc3nc(-c4cccs4)c(=O)n(CCc4ccccc4)c3n2)CC1 | -3% | -6% | i | 26% | . | 0%[11.4 µM]
COc1cc(-n2nc(C)c3c2OC(N)=C(C#N)C3c2ccccc2)c(Cl)c(Br)c1O (stereo not given) | -14% | -24% | 25µM* | 32µM* | >57 | -1%
COc1ccc2[nH]cc(CCNc3cc(-c4ccccc4C(F)(F)F)ncn3)c2c1 | 16µM* | -21% | -10% | -10% | . | 1%[2.29 µM]
Cc1nc(NCCc2cnc[nH]2)c2oc3ccccc3c2n1 | -9% | -8% | 13% | -21% | >57 | -2%
CC(=O)Oc1cc(OC(C)=O)c2c(=O)cc(-c3ccc(OC(C)=O)c(OC(C)=O)c3)oc2c1 | -14%[25.6 µM] | -3% | ? | ? | . | -9%[11.4 µM]
COCc1nnc(NC(=O)c2cccs2)s1 | 10% | -2% | 0% | -17% | >57 | -3%
Cn1c(C(=O)N2CCCC(C(=O)NCCCc3ccccc3)C2)cc2sccc21 (stereo not given) | -12% | -3% | -5% | 20µM* | >57 | 4%
Cc1ccc(C(=O)Nc2ccc3c(c2)nc2n3CCSC2)cc1 | 7% | -2% | -2% | -14% | ? | 7.9µM*
SMILES | ALOX15 inhib | Hsp90 Hop PPI | Tau filament bind | ERK AVP inh | Bst PK mod | Luciferase inh
COc1ccc(-c2nc3cnc(N4CCOCC4)nc3n(-c3ccccc3)c2=O)cc1 | -2% | 0% | 121% | 2% | . | 0%[11.4 µM]
COc1ccc(OC)c2[nH]c(=O)c(CCNS(=O)(=O)c3ccccc3)cc12 | 3% | 4% | 0% | 12% | ? | 1%
CCNC(=O)[C@@H]1O[C@@H](n2cnc3c(N)nc(NCCc4ccc(CCC(=O)O)cc4)nc32)[C@H](O)[C@@H]1O | 30% | ? | -17% | -28% | . | -8%
c1ccn2c(SCc3ccc4c(c3)OCO4)nnc2c1 | 1% | -5% | 3% | 8% | >57 | -2%
C[N+]1(C)CC[C@@H](OC(=O)[C@@](O)(c2ccccc2)C2CCCC2)C1 | 16%[25.6 µM] | 0%[26 µM] | -2%[25.6 µM] | 18%[25.7 µM] | . | -4%[25.5 µM]
CN(C)c1ccc(NC(=O)c2sc(SCC(=O)Nc3nccs3)nc2N)cc1 | . | . | . | . | 10* | 4µM*
N#Cc1cc2c(nc1SCc1cccnc1)CCCC2 | 16µM* | 4% | 11% | 0% | >57 | -1%
COc1ccccc1N1CCN(C[C@@H](C(=O)NC(C)(C)C)c2ccccc2)CC1 | 16µM* | -1% | ? | -5% | . | 3%
CCOc1ccc(NC(=O)CCn2cccc2)cc1 | 7% | . | . | . | . | .
CC1CN(c2nc3ccccn3c(=O)c2/C=C(\C#N)S(=O)(=O)c2ccccc2)CC(C)O1 (stereo not given) | -11% | -18% | 20µM* | ? | >57 | 0%
CCCCOC(=O)Nc1ccc(C(=O)OCCC)cc1 | -5% | 25% | 22% | 7% | . | -4%
CC(C)c1ccc2oc(-c3ccc(NC(=O)c4ncn[nH]4)cc3)nc2c1 | ? | ? | 347% | 10% | i | 10µM*
CCOC(=O)c1ccccc1NC(=O)c1ccc(NS(C)(=O)=O)cc1 | -11% | 1% | -5% | 25µM* | . | -1%

Bioassay records (PubChem)
